# Measured values: PubChem BioAssay (NCI)
# This is part of a sample that, as a whole, favours compounds with a hit. Of some 79,000 tested, about 15% had one in any assay. Activity calls are given as the source filed them. No stated cut-off is given here; in the data, active means growth inhibition above about 70%; inactive means the rest.
# Assay: NCI Yeast Anticancer Drug Screen. Data for the bub3 strain (AID 167)
# Settings: S. cerevisiae bub3 mutant strain, at 50.0 µM (retest, dose inferred, filed as 5.0), active compounds read high
# Summary of the method: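 Screening used yeast with an engineered genetic alteration affecting cell cycle control. Compound-exposed cultures were compared with vehicle cultures, and reduced growth was taken as inhibition.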
row,SMILES,growth inhibition
1,CC(C)(C)CC(C)(C)c1ccc(O)cc1,98% (active)
2,CC[n+]1c(/C=C/c2ccc(N(CCCl)CCCl)cc2)ccc2cc(I)ccc21,99% (active)
3,CCCCCCC1CCC2CCCC(C)N12 (centres undefined),74% (active)
4,C[N+](C)(C)CC1CCC(C[N+](C)(C)C)C1=O (centres undefined),6% (inactive)
5,CCC[CH2][Sn]1([CH2]CCC)[O]C(=O)c2cc(C)ccc2[O]1,98% (active)
6,COc1ccc(CC2C(=O)NC(C)C(=O)N(C)C3C(=O)N(C)C(Cc4ccc(O)c(c4)Oc4ccc(cc4)C3O)C(=O)NC(C)C(=O)NC(C)C(=O)N2C)cc1 (centres undefined),81% (active)
7,CC(=O)Nc1cccc([As+](C)(c2cccc(NC(C)=O)c2)c2cccc(NC(C)=O)c2)c1,3% (inactive)
8,COC1OC(COC(C)=O)C(OC(C)=O)C(OC(C)=O)[C]1(OC(C)=O)[Hg][O]C(C)=O (centres undefined),99% (active)
9,CCOC(=O)C(NC(=O)C(Cc1ccc(N(CCCl)CCCl)cc1)NC(C)=O)C(C)C (centres undefined),-2% (inactive)
10,CN1c2cccc[c]2[Sn]([CH3])([CH3])[c]2ccccc21,99% (active)
11,Cc1ccc(C(=O)OC(C(=O)O)C(OC(=O)c2ccc(C)cc2)C(=O)O)cc1 (centres undefined) (tested in a mixture with another compound),88% (active)
12,CC(C)(c1ccccc1)c1ccc(O)cc1,97% (active)
13,CC1(C)N=C(N)N=C(N)N1CCCOc1ccc(NC(=O)c2ccc(S(=O)(=O)F)cc2)cc1,-4% (inactive)
14,CC1=CC2OC3CC4OC(=O)/C=C/C=C/C(=O)OCCC(C)C(O)C(=O)OCC2(CC1O)C4(C)C31CO1 (centres undefined),98% (active)
